The source of these data is PubChem BioAssay (NCI).

This is part of a sample that, as a whole, favours compounds with a hit. Of some 79,000 tested, about 15% had one in any assay. Unmarked numbers belong to inactive results. Calls of active or inactive are those of the source. Rule as the data show it: active = growth inhibition above about 70%; inactive = the rest.

Experiment [1] can be described thus: NCI Yeast Anticancer Drug Screen. Data for the rad50 strain (AID 155).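 Also: 0% = growth of vehicle-only cultures of the same strain.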 The settings on record: S. cerevisiae rad50 strain growth inhibition, stronger effect = higher value. In a few lines:
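Readout: growth inhibition relative to vehicle-treated cultures. Compound exposure was carried out in a genetically defined yeast strain deficient in DNA damage repair.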

Experiment [2] is described as follows: NCI Yeast Anticancer Drug Screen. Data for the mec2-1 strain (AID 157). The settings on record: S. cerevisiae mec2-1 strain, stronger effect = higher value. Summed up: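 Test agents were screened against the mec2-1 yeast strain, with defined DNA repair or cell cycle alteration. Growth was scored as inhibition against vehicle-only controls.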
The nature of experiment [3]: NCI Yeast Anticancer Drug Screen. Data for the sgs1 mgt1 strain (AID 161).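 Also: 0% = growth of cultures given vehicle only.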 The settings on record: S. cerevisiae sgs1 mgt1 strain, stronger effect = higher value. Summed up: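 Mutant yeast exposed to compound; growth scored against vehicle-only wells.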
Experiment [4] is described as follows: NCI Yeast Anticancer Drug Screen. Data for the cln2 rad14 strain (AID 165).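 Also: 0% = growth equal to vehicle treated cultures.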 The settings on record: S. cerevisiae cln2 rad14 strain, stronger effect = higher value. Summed up: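 Growth of compound-exposed yeast (cln2 rad14 genotype) measured and expressed as inhibition relative to vehicle.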
A short description of experiment [5]: NCI Yeast Anticancer Drug Screen. Data for the bub3 strain (AID 167). The settings on record: S. cerevisiae bub3 mutant strain, stronger effect = higher value. Summed up:
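Readout: yeast growth inhibition, expressed relative to vehicle-only wells. The test organism is a mutant strain from a panel with lesions in DNA repair or checkpoint genes.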

Experiment [6] can be described thus: NCI Yeast Anticancer Drug Screen. Data for the mlh1 rad18 strain (AID 175). The settings on record: S. cerevisiae mlh1 rad18 strain growth inhibition, stronger effect = higher value. In a few lines: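 In this whole-cell yeast screen, a strain with altered DNA damage repair is challenged with compound, and its growth is measured against matched vehicle-treated controls.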

Setting [7] is: at 5.0 µM (retest, dose inferred, filed as 0.5).
Setting [8] is: at 50.0 µM (retest, dose inferred, filed as 5.0).

For the compound `C/C(=N\NC(=S)N1CC(C)OC(C)C1)c1ncccn1` (stereo not given), the growth inhibition in experiment [1] (setting [7]) was 53%; in experiment [1] (setting [8]), 81% (active); in experiment [1] (at 50.0 µM) it was 99.5% (active); in experiment [2] (setting [7]), 43%; in experiment [2] (setting [8]), 100% (active); in experiment [2] (at 50.0 µM) it was 99.4% (active). Also, the growth inhibition is 52% in experiment [3] (setting [7]); 100% (active) in experiment [3] (setting [8]); 99.5% (active) in experiment [3] (at 50.0 µM); 52% in experiment [4] (setting [7]); 99% (active) in experiment [4] (setting [8]); 99.2% (active) in experiment [4] (at 50.0 µM). Besides, the growth inhibition in experiment [5] (setting [7]) was 44%; in experiment [5] (setting [8]) it was 99% (active); in experiment [5] (at 50.0 µM), 99.3% (active); in experiment [6] (setting [7]) it was 80% (active); in experiment [6] (setting [8]), 99% (active); in experiment [6] (at 50.0 µM), 99.3% (active).

As to `O=Cc1[nH]c(=S)[nH]c(=O)c1Cc1cccc2ccccc12`, the growth inhibition in experiment [1] (setting [7]) is -8%; in experiment [1] (setting [8]) it was 96% (active); in experiment [1] (at 50.0 µM), 97.9% (active); in experiment [2] (setting [7]), -3%; in experiment [2] (setting [8]), 98% (active); in experiment [2] (at 50.0 µM), 97.8% (active). For the same compound, the growth inhibition in experiment [3] (setting [7]) was 11%; in experiment [3] (setting [8]), 99% (active); in experiment [3] (at 50.0 µM), 98.8% (active); in experiment [4] (setting [7]), 0%; in experiment [4] (setting [8]) it was 98% (active); in experiment [4] (at 50.0 µM), 91.8% (active). Further, the growth inhibition in experiment [5] (setting [7]) is -19%; in experiment [5] (setting [8]) it was 98% (active); in experiment [5] (at 50.0 µM), 98% (active); in experiment [6] (setting [7]), -3%; in experiment [6] (setting [8]), 98% (active); in experiment [6] (at 50.0 µM), 98.9% (active).

`Fc1ccc(CN2COc3c(ccc4cccnc34)C2)cc1`: the growth inhibition was -5% in experiment [1] (setting [7]); 32% in experiment [1] (setting [8]); 59.4% in experiment [1] (at 50.0 µM); -2% in experiment [2] (setting [7]); 17% in experiment [2] (setting [8]); 27.1% in experiment [2] (at 50.0 µM). In addition, the growth inhibition in experiment [3] (setting [7]) was 2%; in experiment [3] (setting [8]), 34%; in experiment [3] (at 50.0 µM) it was 62.4%; in experiment [4] (setting [7]), 3%; in experiment [4] (setting [8]), 70% (active); in experiment [4] (at 50.0 µM), 41.2%. For the same compound, the growth inhibition was -5% in experiment [5] (setting [7]); 50% in experiment [5] (setting [8]); 77% (active) in experiment [5] (at 50.0 µM); -1% in experiment [6] (setting [7]); 57% in experiment [6] (setting [8]); 9.45% in experiment [6] (at 50.0 µM).

Consider `COc1ccc(C2c3cc4c(cc3OC(O)C2C)OCO4)c(OC)c1` (stereo not given), for which the growth inhibition in experiment [1] (setting [7]) is -2%; in experiment [1] (setting [8]), 96% (active); in experiment [1] (at 50.0 µM), 85.6% (active); in experiment [2] (setting [7]) it was 1%; in experiment [2] (setting [8]), 95% (active); in experiment [2] (at 50.0 µM), 58.5%. The growth inhibition in experiment [3] (setting [7]) was 5%; in experiment [3] (setting [8]), 95% (active); in experiment [3] (at 50.0 µM) it was 83.8% (active); in experiment [4] (setting [7]) it was -8%; in experiment [4] (setting [8]), 89% (active); in experiment [4] (at 50.0 µM), 68.9%. Also, the growth inhibition in experiment [5] (setting [7]) is -4%; in experiment [5] (setting [8]), 88% (active); in experiment [5] (at 50.0 µM), 68.8%; in experiment [6] (setting [7]), -5%; in experiment [6] (setting [8]), 97% (active); in experiment [6] (at 50.0 µM), 87.5% (active).

For the compound `Brc1ccc(C2c3ccccc3-c3ccccc32)cc1`, the growth inhibition in experiment [1] (setting [7]) is 21%; in experiment [1] (setting [8]), 97% (active); in experiment [1] (at 50.0 µM), 94.5% (active); in experiment [2] (setting [7]), 16%; in experiment [2] (setting [8]), 97% (active); in experiment [2] (at 50.0 µM), 94.7% (active). In addition, the growth inhibition is 15% in experiment [3] (setting [7]); 95% (active) in experiment [3] (setting [8]); 96.6% (active) in experiment [3] (at 50.0 µM); 0% in experiment [4] (setting [7]); 97% (active) in experiment [4] (setting [8]); 94% (active) in experiment [4] (at 50.0 µM). The growth inhibition is 2% in experiment [5] (setting [7]); 98% (active) in experiment [5] (setting [8]); 95.8% (active) in experiment [5] (at 50.0 µM); -4% in experiment [6] (setting [7]); 97% (active) in experiment [6] (setting [8]); 94.8% (active) in experiment [6] (at 50.0 µM).

With `O=C1CC2Sc3ccccc3N=C2N1c1ccc(Cl)cc1Cl` (stereo not given), the growth inhibition in experiment [1] (setting [7]) was 36%; in experiment [1] (setting [8]) it was 96% (active); in experiment [1] (at 50.0 µM) it was 88.2% (active); in experiment [2] (setting [7]), 33%; in experiment [2] (setting [8]), 100% (active); in experiment [2] (at 50.0 µM), 93.2% (active). Further, the growth inhibition in experiment [3] (setting [7]) was 42%; in experiment [3] (setting [8]), 100% (active); in experiment [3] (at 50.0 µM), 88.8% (active); in experiment [4] (setting [7]) it was 34%; in experiment [4] (setting [8]) it was 73% (active); in experiment [4] (at 50.0 µM) it was 65.2%. The growth inhibition in experiment [5] (setting [7]) was 39%; in experiment [5] (setting [8]) it was 99% (active); in experiment [5] (at 50.0 µM), 92% (active); in experiment [6] (setting [7]), 47%; in experiment [6] (setting [8]), 98% (active); in experiment [6] (at 50.0 µM) it was 89.6% (active).

For `COc1cc(C2C(Cl)C(=O)N2NC(=O)c2ccccc2O)cc(OC)c1OC` (stereo not given), the growth inhibition in experiment [1] (setting [7]) was -8%; in experiment [1] (setting [8]), 77% (active); in experiment [1] (at 50.0 µM) it was 76.3% (active); in experiment [2] (setting [7]) it was -10%; in experiment [2] (setting [8]) it was 70% (active); in experiment [2] (at 50.0 µM) it was 70.5% (active). Besides, the growth inhibition in experiment [3] (setting [7]) was 1%; in experiment [3] (setting [8]), 81% (active); in experiment [3] (at 50.0 µM) it was 78.8% (active); in experiment [4] (setting [7]), -2%; in experiment [4] (setting [8]) it was 40%; in experiment [4] (at 50.0 µM), 35.2%. Besides, the growth inhibition was -11% in experiment [5] (setting [7]); 48% in experiment [5] (setting [8]); 80.8% (active) in experiment [5] (at 50.0 µM); 6% in experiment [6] (setting [7]); 87% (active) in experiment [6] (setting [8]); 78.8% (active) in experiment [6] (at 50.0 µM).

For the compound `[O-][n+]1c2ccccc2cc2c1c1ccccc1n2O`, the growth inhibition is -1% in experiment [1] (setting [7]); 1% in experiment [1] (setting [8]); 20.1% in experiment [1] (at 50.0 µM); 0% in experiment [2] (setting [7]); 0% in experiment [2] (setting [8]); 5.2% in experiment [2] (at 50.0 µM). For the same compound, the growth inhibition was -7% in experiment [3] (setting [7]); -3% in experiment [3] (setting [8]); 17.7% in experiment [3] (at 50.0 µM); 4% in experiment [4] (setting [7]); 8% in experiment [4] (setting [8]); 46.4% in experiment [4] (at 50.0 µM). The growth inhibition is 6% in experiment [5] (setting [7]); 4% in experiment [5] (setting [8]); 0.45% in experiment [5] (at 50.0 µM); -4% in experiment [6] (setting [7]); -5% in experiment [6] (setting [8]); 13.9% in experiment [6] (at 50.0 µM).

On to `N#CSc1ccc(O)c2ccccc12`, for which the growth inhibition in experiment [1] (setting [7]) is 75% (active); in experiment [1] (setting [8]), 79% (active); in experiment [1] (at 50.0 µM) it was 90.2% (active); in experiment [2] (setting [7]) it was 64%; in experiment [2] (setting [8]), 87% (active); in experiment [2] (at 50.0 µM), 91% (active). Besides, the growth inhibition in experiment [3] (setting [7]) is 19%; in experiment [3] (setting [8]), 98% (active); in experiment [3] (at 50.0 µM) it was 91.7% (active); in experiment [4] (setting [7]), 45%; in experiment [4] (setting [8]) it was 98% (active); in experiment [4] (at 50.0 µM) it was 91% (active). Also, the growth inhibition is 42% in experiment [5] (setting [7]); 96% (active) in experiment [5] (setting [8]); 90.3% (active) in experiment [5] (at 50.0 µM); 29% in experiment [6] (setting [7]); 74% (active) in experiment [6] (setting [8]); 89.5% (active) in experiment [6] (at 50.0 µM).

As for `COC(=O)C(C#N)C(c1ccccc1)c1c[nH]c2ccccc12` (stereo not given), the growth inhibition is -3% in experiment [1] (setting [7]); 75% (active) in experiment [1] (setting [8]); 77.2% (active) in experiment [1] (at 50.0 µM); -4% in experiment [2] (setting [7]); 59% in experiment [2] (setting [8]); 16.3% in experiment [2] (at 50.0 µM). Moreover, the growth inhibition was -5% in experiment [3] (setting [7]); 63% in experiment [3] (setting [8]); 55.7% in experiment [3] (at 50.0 µM); -52% in experiment [4] (setting [7]); 82% (active) in experiment [4] (setting [8]); 24.1% in experiment [4] (at 50.0 µM). For the same compound, the growth inhibition in experiment [5] (setting [7]) was -7%; in experiment [5] (setting [8]), 71% (active); in experiment [5] (at 50.0 µM), -4.8%; in experiment [6] (setting [7]), -14%; in experiment [6] (setting [8]) it was 89% (active); in experiment [6] (at 50.0 µM), 71% (active).
